Measurements: PubChem BioAssay (Tox21)
Several values for one entry are separate records, joined by “and”; a condition that tells them apart may be missing. Identical values can stand only once. Inconclusive results are not listed. Entries that show only a call come without a potency. More than one record can exist for a structure, and the calls need not agree. Activity calls are given as the source filed them. Calls follow the shape of the full dose curve.

molecular target: Muscarinic acetylcholine receptor M1 (Homo sapiens) (UniProt P11229); assay: Cholinergic receptor muscarinic 1 (CHRM1) small molecule antagonists, cell-based qHTS assay (AID 1963588); details: CHRM1-CHO antagonist mode, calcium flux fluorescence; series mostly up to 61.5 µM; also: nearly all actives have a fitted effect of over 40% in size; also: potency is read from the fitted curve at half-maximal effect
How it was run: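 Compounds were tested at 15 concentrations in three independent runs. Dye-loaded CHRM1-CHO cells were exposed 5 min at room temperature before stimulation by acetylcholine added at 50nM. Intracellular calcium was read kinetically on FDSS for 3 min.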

Muscarinic acetylcholine receptor M1 (Homo sapiens), sequence (P11229 whole entry, looked up): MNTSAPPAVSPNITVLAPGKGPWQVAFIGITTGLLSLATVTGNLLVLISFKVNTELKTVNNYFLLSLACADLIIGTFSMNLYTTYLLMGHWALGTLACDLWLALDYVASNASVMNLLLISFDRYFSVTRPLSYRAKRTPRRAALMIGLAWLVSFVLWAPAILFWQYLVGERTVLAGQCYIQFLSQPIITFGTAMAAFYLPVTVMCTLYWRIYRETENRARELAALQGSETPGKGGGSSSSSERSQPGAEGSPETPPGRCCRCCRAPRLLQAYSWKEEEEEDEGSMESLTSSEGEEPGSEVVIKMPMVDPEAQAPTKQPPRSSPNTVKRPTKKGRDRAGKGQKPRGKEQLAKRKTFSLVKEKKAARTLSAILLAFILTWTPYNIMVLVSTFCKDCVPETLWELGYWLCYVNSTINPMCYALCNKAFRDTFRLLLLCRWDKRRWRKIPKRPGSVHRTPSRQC

Compound	Potency
O=C(NCc1cccnc1)Nc1ccc([N+](=O)[O-])cc1	inactive
ClC1=C(Cl)[C@]2(Cl)[C@@H]3[C@@H](Cl)[C@H](Cl)C[C@@H]3[C@@]1(Cl)C2(Cl)Cl	inactive
CNC(=O)CSP(=S)(OC)OC	inactive
CCOP(=O)(O)OCC (tested in a mixture with another compound)	inactive and 1.48 µM (active)
CC(C)OC(=O)Nc1cccc(Cl)c1	inactive
C=CCc1ccc(OC)cc1	inactive
Oc1ccc(C(c2ccc(O)cc2)(C(F)(F)F)C(F)(F)F)cc1	inactive
COc1cc(OC)nc(NC(=O)NS(=O)(=O)c2ncccc2C(=O)N(C)C)n1	inactive
O=C(Cl)CCl	inactive
NC(=O)CF	inactive
CC(=[OH+])/C=C(/C)[O-].CC(=[OH+])/C=C(\C)[O-].CC(=[OH+])/C=C(\C)[O-].[Al]	inactive
CC(C)(C)OOC(=O)c1ccccc1	13.3 µM (active) and inactive
Nc1ccc(-c2ccc(N)cc2)cc1	inactive
NC(=O)O	inactive
Clc1cccc(Cl)c1	inactive
CC(COc1ccc(Oc2ccccc2)cc1)Oc1ccccn1 (stereo unspecified)	inactive

Compound	Potency
O=C(CBr)c1ccc(O)cc1	inactive
Cn1c(-c2ccccc2)cc(-c2ccccc2)[n+]1C	6.66 µM (active) and inactive
O=C1CCCN1	inactive
CCCCCCCCCCCCCCCC[N+](C)(C)C	2.03 µM (active) and 840 nM (active)
O=S(=O)(O)OOS(=O)(=O)O	inactive
CCCCCCCCOC(=O)c1ccccc1C(=O)OCCCCCCCC	inactive
CCCCCCCCCCCCCl	inactive
COP(=S)(OC)SCN1C(=O)c2ccccc2C1=O	inactive
O=c1[nH]c(=O)n(Cl)c(=O)n1Cl	inactive
OCC1CO1 (stereo unspecified)	inactive
CCOP(=S)(OCC)SCCSCC	inactive
COP(=S)(OC)Oc1ccc([N+](=O)[O-])cc1	inactive
COc1ccc2c3c1O[C@H]1[C@@H](O)C=C[C@H]4[C@@H](C2)N(C)CC[C@@]341	inactive
Oc1ccc(Cl)cc1Cc1ccccc1	inactive
C=C(Cl)CCl	inactive
Cc1ccc(Cl)c(O)c1	inactive

molecular target: Muscarinic acetylcholine receptor M1 (Homo sapiens) (UniProt P11229); assay: Cholinergic receptor muscarinic 1 (CHRM1) small molecule agonists, cell-based qHTS assay (AID 1963589); details: CHRM1-CHO cells, agonist mode, calcium flux fluorescence; series mostly up to 76.8 µM; also: nearly all actives have a fitted effect of over 35% in size; also: potency is read from the fitted curve at half-maximal effect
How it was run: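 Calcium flux read-out: kinetic fluorescence at 1 sec intervals after pin-tool compound addition to dye-loaded CHRM1-CHO cells (human M1). Agonist mode; 15 concentrations tested in triplicate independent runs.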

Compound	Potency
O=C(NCc1cccnc1)Nc1ccc([N+](=O)[O-])cc1	inactive
ClC1=C(Cl)[C@]2(Cl)[C@@H]3[C@@H](Cl)[C@H](Cl)C[C@@H]3[C@@]1(Cl)C2(Cl)Cl	inactive
CNC(=O)CSP(=S)(OC)OC	inactive
CCOP(=O)(O)OCC (tested in a mixture with another compound)	inactive
C=CCc1ccc(OC)cc1	inactive
Oc1ccc(C(c2ccc(O)cc2)(C(F)(F)F)C(F)(F)F)cc1	inactive
COc1cc(OC)nc(NC(=O)NS(=O)(=O)c2ncccc2C(=O)N(C)C)n1	inactive
O=C(Cl)CCl	inactive
NC(=O)CF	inactive
Cc1ccc(CCl)cc1	inactive
CC(C)(C)OOC(=O)c1ccccc1	inactive
Nc1ccc(-c2ccc(N)cc2)cc1	inactive
COP(N)(=O)SC (stereo unspecified)	inactive
Cc1ccc([N+](=O)[O-])cc1C	inactive
NC(=O)O	inactive
Clc1cccc(Cl)c1	inactive

Compound	Potency
CC(COc1ccc(Oc2ccccc2)cc1)Oc1ccccn1 (stereo unspecified)	inactive
O=C(CBr)c1ccc(O)cc1	inactive
Cn1c(-c2ccccc2)cc(-c2ccccc2)[n+]1C	inactive
O=C1CCCN1	49.5 µM (active) and inactive
O=S(=O)(O)OOS(=O)(=O)O	inactive
CCCCCCCCOC(=O)c1ccccc1C(=O)OCCCCCCCC	inactive
CCCCCCCCCCCCCl	inactive
COP(=S)(OC)SCN1C(=O)c2ccccc2C1=O	inactive
O=c1[nH]c(=O)n(Cl)c(=O)n1Cl	inactive
CCOP(OCC)OCC	inactive
OCC1CO1 (stereo unspecified)	inactive
CCOP(=S)(OCC)SCCSCC	inactive
COP(=S)(OC)Oc1ccc([N+](=O)[O-])cc1	inactive
COc1ccc2c3c1O[C@H]1[C@@H](O)C=C[C@H]4[C@@H](C2)N(C)CC[C@@]341	inactive
C=C(Cl)CCl	inactive
Cc1ccc(Cl)c(O)c1	inactive

tested on: not listed separately; assay: cAMP Responsive Elements (CRE) small molecule agonists, cell-based qHTS assay (AID 1963590); details: CRE-bla HEK293T, beta-lactamase FRET ratio, 3 h; series mostly up to 92.4 µM
How it was run: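 Beta-lactamase reporter readout: LiveBLAzer B/G FRET substrate, 2 h at room temperature, added after 3 h compound treatment of CRE-bla HEK 293T cells at 37 C/5% CO2.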

Compound	Potency
O=C(NCc1cccnc1)Nc1ccc([N+](=O)[O-])cc1	inactive
ClC1=C(Cl)[C@]2(Cl)[C@@H]3[C@@H](Cl)[C@H](Cl)C[C@@H]3[C@@]1(Cl)C2(Cl)Cl	inactive
COP(=O)(OC)OC=C(Cl)Cl	inactive
CNC(=O)CSP(=S)(OC)OC	inactive
CCOP(=O)(O)OCC (tested in a mixture with another compound)	inactive
CC(C)OC(=O)Nc1cccc(Cl)c1	inactive
C=CCc1ccc(OC)cc1	inactive
COc1cc(OC)nc(NC(=O)NS(=O)(=O)c2ncccc2C(=O)N(C)C)n1	inactive
O=C(Cl)CCl	inactive
NC(=O)CF	inactive
CC(=[OH+])/C=C(/C)[O-].CC(=[OH+])/C=C(\C)[O-].CC(=[OH+])/C=C(\C)[O-].[Al]	inactive
Cc1ccc(CCl)cc1	inactive
CC(C)(C)OOC(=O)c1ccccc1	inactive
Nc1ccc(-c2ccc(N)cc2)cc1	inactive
COP(N)(=O)SC (stereo unspecified)	inactive
Cc1ccc([N+](=O)[O-])cc1C	inactive

Compound	Potency
NC(=O)O	inactive
Clc1cccc(Cl)c1	inactive
CC(COc1ccc(Oc2ccccc2)cc1)Oc1ccccn1 (stereo unspecified)	inactive
O=C(CBr)c1ccc(O)cc1	inactive
O=C1CCCN1	inactive
O=S(=O)(O)OOS(=O)(=O)O	inactive
CCCCCCCCOC(=O)c1ccccc1C(=O)OCCCCCCCC	inactive
CCCCCCCCCCCCCl	inactive
O=c1[nH]c(=O)n(Cl)c(=O)n1Cl	inactive
CCOP(=S)(OCC)SCCSCC	inactive
COP(=S)(OC)Oc1ccc([N+](=O)[O-])cc1	inactive
COc1ccc2c3c1O[C@H]1[C@@H](O)C=C[C@H]4[C@@H](C2)N(C)CC[C@@]341	inactive
Oc1ccc(Cl)cc1Cc1ccccc1	inactive
C=C(Cl)CCl	inactive
Cc1ccc(Cl)c(O)c1	inactive
CCN(CC)N=O	inactive
